Measurements published in PMC7862700, “An all-to-all approach to the identification of sequence-specific readers for epigenetic DNA modifications on cytosine”.

Key:
Assay in all cases: DAPPL (digital affinity profiling via proximity ligation, sequencing); 10 mM Tris-HCl pH 7.5, 50 mM NaCl, 1 mM DTT, 4% glycerol, room temperature, 30 min; GST-TFs on glutathione beads, 16-mer random dsDNA library, 0.1% formaldehyde crosslink after washing; high values mean tight binding
Settings in all cases: protein: recombinant; tags: N-terminal GST; dsDNA, one strand shown
ELK1 = molecular target: T1, ELK1 (Homo sapiens, UniProt P19419 1-428)
T1 sequence: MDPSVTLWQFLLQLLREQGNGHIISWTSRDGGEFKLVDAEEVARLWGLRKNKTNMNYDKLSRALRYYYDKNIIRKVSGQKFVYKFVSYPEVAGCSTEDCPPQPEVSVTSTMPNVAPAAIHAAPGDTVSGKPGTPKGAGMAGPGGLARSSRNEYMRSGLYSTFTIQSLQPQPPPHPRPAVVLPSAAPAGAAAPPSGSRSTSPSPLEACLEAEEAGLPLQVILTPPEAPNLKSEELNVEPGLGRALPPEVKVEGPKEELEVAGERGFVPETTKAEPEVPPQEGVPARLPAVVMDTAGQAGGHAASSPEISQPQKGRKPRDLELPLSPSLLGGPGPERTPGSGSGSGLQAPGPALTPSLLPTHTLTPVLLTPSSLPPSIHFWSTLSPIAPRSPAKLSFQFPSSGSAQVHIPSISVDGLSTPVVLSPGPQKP
Summary of the method: (§1)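 GST fusions of human transcription factors were expressed in yeast and captured with glutathione beads. Once given DNA barcodes and pooled alongside a tag-only sample, they were incubated for 30 min at room temperature with 200 nmole of a random double-stranded 16-mer DNA library in Tris/NaCl/DTT/glycerol buffer, then washed, crosslinked (0.1% formaldehyde), proximity-ligated, PCR-amplified and sequenced on an Illumina NextSeq500. The binding signal of each hexamer is its read frequency for a factor divided by its frequency for the tag-only sample.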

GABPA = molecular target: T2, GABPA (Homo sapiens, UniProt Q06546 1-454)
T2 sequence: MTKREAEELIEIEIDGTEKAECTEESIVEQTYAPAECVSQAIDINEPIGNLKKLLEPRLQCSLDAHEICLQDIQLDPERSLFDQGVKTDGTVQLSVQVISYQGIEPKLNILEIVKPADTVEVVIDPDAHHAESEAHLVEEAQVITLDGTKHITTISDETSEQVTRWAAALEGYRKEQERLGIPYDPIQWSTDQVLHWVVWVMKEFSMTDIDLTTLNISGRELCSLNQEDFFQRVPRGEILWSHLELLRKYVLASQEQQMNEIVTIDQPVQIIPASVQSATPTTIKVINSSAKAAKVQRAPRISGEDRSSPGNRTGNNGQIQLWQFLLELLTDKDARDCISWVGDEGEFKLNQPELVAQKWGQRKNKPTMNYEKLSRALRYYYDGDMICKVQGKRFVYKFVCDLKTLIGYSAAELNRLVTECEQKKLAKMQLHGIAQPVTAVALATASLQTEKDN
Summary of the method: as §1

ERG = molecular target: T3, ERG (Homo sapiens, UniProt P11308 1-479)
T3 sequence: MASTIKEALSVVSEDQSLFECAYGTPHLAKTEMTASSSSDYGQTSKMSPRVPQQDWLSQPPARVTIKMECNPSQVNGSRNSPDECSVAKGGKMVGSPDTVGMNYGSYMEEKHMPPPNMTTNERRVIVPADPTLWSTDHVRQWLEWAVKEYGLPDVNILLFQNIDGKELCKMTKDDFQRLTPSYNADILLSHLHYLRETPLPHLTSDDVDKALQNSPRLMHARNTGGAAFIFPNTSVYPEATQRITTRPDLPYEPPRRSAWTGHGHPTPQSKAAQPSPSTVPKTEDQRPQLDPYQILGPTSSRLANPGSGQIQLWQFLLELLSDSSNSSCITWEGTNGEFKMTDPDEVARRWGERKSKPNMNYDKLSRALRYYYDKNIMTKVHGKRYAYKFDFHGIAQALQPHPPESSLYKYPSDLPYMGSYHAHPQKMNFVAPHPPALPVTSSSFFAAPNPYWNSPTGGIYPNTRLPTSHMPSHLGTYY
Summary of the method: as §1

ELF1 = ELF1 (Homo sapiens, UniProt P32519 1-619)
Summary of the method: as §1

EHF = molecular target: T4, EHF (Homo sapiens, UniProt Q9NZC4 1-300)
T4 sequence: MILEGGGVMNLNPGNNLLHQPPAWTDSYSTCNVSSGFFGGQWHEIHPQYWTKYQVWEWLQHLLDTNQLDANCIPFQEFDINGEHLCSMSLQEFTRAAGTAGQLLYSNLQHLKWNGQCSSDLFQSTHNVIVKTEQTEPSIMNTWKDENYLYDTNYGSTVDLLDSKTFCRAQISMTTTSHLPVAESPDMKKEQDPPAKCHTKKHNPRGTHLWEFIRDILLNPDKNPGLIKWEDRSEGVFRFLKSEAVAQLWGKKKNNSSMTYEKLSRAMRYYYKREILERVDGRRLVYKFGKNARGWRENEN
Summary of the method: as §1

SPIB = SPIB (Homo sapiens, UniProt Q01892 1-262)
Summary of the method: as §1

SPIC = molecular target: T5, SPIC (Homo sapiens, UniProt Q8N5J4 1-248)
T5 sequence: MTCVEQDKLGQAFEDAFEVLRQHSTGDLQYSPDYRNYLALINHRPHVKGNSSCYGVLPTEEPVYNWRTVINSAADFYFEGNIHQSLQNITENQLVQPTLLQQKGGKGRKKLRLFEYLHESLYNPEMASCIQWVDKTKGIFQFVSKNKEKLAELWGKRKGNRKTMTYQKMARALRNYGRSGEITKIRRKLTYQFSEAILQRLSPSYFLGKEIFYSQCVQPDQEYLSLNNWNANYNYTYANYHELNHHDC
Summary of the method: as §1

ELF4 = ELF4 (Homo sapiens, UniProt Q99607 1-663)
Summary of the method: as §1

ELK4 = molecular target: T6, ELK4 (Homo sapiens, UniProt P28324-2 1-405)
T6 sequence: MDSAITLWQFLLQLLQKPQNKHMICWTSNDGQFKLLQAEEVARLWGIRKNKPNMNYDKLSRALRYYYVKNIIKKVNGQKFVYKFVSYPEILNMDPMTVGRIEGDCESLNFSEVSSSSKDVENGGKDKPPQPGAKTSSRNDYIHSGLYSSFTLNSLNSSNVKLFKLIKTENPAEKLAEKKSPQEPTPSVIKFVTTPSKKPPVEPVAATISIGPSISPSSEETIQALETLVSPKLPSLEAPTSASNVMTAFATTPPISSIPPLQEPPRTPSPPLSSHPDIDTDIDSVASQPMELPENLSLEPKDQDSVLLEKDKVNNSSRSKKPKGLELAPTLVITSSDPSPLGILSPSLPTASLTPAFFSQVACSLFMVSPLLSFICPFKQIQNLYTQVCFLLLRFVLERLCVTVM
Summary of the method: as §1

ETV1 = ETV1 (Homo sapiens, UniProt P50549 1-477)
Summary of the method: as §1

ERF = molecular target: T7, ERF (Homo sapiens, UniProt P50548 1-548)
T7 sequence: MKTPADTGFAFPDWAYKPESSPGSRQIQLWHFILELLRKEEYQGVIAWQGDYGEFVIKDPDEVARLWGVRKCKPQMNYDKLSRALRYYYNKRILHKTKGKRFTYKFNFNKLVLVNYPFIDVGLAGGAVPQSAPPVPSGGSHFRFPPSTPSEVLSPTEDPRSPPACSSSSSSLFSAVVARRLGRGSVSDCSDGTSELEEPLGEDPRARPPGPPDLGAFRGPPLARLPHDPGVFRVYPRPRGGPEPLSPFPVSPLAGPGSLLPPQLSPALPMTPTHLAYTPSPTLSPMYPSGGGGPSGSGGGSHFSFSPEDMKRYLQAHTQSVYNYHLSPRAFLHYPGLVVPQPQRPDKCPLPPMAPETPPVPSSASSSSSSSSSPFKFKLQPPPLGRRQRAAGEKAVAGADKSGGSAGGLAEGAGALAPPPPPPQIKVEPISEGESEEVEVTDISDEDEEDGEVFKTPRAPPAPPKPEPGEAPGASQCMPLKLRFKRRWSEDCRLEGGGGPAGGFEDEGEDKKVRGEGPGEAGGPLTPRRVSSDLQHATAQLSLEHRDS
Summary of the method: as §1

ETV3L = molecular target: T8, ETV3L (Homo sapiens, UniProt Q6ZN32 1-361)
T8 sequence: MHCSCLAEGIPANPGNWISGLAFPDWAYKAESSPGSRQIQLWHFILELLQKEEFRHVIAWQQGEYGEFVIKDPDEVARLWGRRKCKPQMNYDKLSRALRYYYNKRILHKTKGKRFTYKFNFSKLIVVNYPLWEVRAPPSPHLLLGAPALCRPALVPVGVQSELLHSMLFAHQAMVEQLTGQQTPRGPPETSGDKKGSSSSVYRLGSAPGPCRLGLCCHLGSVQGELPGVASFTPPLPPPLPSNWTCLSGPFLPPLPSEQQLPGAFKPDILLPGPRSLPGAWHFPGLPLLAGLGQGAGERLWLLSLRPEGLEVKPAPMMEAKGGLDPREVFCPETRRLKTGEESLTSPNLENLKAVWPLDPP
Summary of the method: as §1

ETS2 = molecular target: T9, ETS2 (Homo sapiens, UniProt P15036 1-469)
T9 sequence: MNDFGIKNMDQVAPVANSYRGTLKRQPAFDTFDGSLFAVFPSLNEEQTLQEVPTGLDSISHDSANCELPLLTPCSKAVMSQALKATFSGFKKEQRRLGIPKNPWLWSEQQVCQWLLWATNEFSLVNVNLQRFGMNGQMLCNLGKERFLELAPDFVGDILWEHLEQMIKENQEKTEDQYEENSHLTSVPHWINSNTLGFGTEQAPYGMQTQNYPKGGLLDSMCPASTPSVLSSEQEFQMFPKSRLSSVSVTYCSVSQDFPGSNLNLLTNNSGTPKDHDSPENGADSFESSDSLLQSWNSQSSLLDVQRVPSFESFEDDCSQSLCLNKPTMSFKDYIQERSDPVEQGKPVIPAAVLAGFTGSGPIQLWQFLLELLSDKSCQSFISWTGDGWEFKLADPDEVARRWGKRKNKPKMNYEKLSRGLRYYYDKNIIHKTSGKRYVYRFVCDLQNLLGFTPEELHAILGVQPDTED
Summary of the method: as §1

ETV7 = molecular target: T10, ETV7 (Homo sapiens, UniProt Q9Y603 1-341)
T10 sequence: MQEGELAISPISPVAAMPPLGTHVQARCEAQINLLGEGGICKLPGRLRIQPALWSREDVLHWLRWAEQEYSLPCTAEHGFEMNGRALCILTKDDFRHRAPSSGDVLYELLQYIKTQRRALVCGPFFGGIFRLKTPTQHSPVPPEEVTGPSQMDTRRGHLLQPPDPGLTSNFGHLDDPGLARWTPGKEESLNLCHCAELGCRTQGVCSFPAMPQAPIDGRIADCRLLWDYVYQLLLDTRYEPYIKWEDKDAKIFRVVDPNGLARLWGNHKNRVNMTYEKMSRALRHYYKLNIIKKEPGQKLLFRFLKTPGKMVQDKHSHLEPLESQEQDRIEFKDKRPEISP
Summary of the method: as §1

ETV6 = ETV6 (Homo sapiens, UniProt P41212 1-452)
Summary of the method: as §1

Sequence of ETV1 (P50549 whole entry): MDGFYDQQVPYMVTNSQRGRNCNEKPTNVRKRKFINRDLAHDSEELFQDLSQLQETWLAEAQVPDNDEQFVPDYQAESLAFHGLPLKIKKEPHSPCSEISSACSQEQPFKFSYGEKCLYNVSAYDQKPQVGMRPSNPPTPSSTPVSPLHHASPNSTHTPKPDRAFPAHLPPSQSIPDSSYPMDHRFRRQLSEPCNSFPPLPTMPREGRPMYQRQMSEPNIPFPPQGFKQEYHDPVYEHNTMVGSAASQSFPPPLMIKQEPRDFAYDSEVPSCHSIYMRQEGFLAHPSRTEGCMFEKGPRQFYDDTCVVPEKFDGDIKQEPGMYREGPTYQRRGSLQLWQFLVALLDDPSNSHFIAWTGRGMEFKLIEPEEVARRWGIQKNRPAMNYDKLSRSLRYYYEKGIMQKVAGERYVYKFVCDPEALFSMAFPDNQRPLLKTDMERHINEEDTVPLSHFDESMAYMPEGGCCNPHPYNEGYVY
Sequence of ELF1 (P32519 whole entry): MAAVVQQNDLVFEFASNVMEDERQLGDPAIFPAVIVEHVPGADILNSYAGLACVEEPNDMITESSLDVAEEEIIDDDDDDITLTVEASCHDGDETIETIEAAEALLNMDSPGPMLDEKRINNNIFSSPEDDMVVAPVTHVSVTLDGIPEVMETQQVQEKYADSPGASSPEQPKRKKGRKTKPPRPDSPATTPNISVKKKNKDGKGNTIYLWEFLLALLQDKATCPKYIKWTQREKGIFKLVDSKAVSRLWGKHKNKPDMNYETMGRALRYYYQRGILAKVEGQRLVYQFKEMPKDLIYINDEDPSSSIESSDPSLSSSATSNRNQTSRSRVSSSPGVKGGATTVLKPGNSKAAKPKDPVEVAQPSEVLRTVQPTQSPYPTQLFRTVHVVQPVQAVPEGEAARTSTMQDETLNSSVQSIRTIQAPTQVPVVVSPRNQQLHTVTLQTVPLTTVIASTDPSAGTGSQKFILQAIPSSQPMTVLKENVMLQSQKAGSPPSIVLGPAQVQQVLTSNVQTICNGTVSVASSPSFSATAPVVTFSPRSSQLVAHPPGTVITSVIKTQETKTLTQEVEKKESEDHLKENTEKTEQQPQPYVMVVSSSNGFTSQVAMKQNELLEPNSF
Sequence of SPIB (Q01892 whole entry): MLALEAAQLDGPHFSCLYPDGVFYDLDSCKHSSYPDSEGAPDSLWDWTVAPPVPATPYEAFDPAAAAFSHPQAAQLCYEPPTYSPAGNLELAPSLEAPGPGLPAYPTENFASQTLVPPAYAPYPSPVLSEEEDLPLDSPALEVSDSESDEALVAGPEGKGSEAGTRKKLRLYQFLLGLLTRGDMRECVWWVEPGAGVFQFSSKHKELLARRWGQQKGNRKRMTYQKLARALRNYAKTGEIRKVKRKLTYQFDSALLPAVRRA
Sequence of ETV6 (P41212 whole entry): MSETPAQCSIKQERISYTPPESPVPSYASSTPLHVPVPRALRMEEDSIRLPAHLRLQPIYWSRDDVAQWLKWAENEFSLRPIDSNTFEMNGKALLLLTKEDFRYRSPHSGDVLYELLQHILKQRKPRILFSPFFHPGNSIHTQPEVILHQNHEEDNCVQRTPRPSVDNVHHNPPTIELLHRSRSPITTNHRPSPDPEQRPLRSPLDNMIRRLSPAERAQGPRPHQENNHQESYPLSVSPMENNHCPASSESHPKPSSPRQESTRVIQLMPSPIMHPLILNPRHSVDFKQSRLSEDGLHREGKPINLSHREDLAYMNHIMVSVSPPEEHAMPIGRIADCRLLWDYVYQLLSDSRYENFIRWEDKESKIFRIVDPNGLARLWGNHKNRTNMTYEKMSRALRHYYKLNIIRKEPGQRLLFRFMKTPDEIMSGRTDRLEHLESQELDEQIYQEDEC
Sequence of ELF4 (Q99607 whole entry): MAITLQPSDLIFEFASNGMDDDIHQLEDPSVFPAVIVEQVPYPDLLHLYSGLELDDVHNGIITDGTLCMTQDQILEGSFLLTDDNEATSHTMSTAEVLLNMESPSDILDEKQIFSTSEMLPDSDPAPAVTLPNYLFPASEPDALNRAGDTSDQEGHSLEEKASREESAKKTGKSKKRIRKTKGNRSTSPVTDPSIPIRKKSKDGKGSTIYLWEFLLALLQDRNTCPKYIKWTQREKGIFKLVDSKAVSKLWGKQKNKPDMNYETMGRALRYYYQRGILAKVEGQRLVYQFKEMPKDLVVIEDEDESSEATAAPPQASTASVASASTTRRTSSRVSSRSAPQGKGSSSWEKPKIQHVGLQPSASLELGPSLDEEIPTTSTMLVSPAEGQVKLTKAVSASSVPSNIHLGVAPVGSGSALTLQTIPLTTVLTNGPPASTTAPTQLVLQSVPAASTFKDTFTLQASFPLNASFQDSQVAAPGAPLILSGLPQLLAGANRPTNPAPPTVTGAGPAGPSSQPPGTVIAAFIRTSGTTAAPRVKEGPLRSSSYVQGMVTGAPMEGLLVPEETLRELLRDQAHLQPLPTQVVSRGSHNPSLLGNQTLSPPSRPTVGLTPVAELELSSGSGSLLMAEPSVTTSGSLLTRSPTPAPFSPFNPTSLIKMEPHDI

GTTCGC was tested, and the binding signal (ELK1) was 1.08 fold enrichment (6-mer frequency, TF over GST control), the binding signal (GABPA) was 1.03 fold enrichment (6-mer frequency, TF over GST control) and the binding signal (ERG) was 1.04 fold enrichment (6-mer frequency, TF over GST control). The binding signal (ELF1) was 1.02 fold enrichment (6-mer frequency, TF over GST control), the binding signal (EHF) was 1.05 fold enrichment (6-mer frequency, TF over GST control) and the binding signal (SPIB) was 1.11 fold enrichment (6-mer frequency, TF over GST control). The binding signal (SPIC) was 1.17 fold enrichment (6-mer frequency, TF over GST control), the binding signal (ELF4) was 1.1 fold enrichment (6-mer frequency, TF over GST control) and the binding signal (ELK4) was 1.16 fold enrichment (6-mer frequency, TF over GST control). For the same sequence, the binding signal (ETV1) was 1.14 fold enrichment (6-mer frequency, TF over GST control), the binding signal (ERF) was 1.18 fold enrichment (6-mer frequency, TF over GST control) and the binding signal (ETV3L) was 1.07 fold enrichment (6-mer frequency, TF over GST control). The binding signal (ETS2) was 1 fold enrichment (6-mer frequency, TF over GST control), the binding signal (ETV7) was 1.02 fold enrichment (6-mer frequency, TF over GST control) and the binding signal (ETV6) was 1.07 fold enrichment (6-mer frequency, TF over GST control).
